Laboratory results as given in PubChem BioAssay AID504333 (National Center for Advancing Translational Sciences (NCATS), 2011).
Out of some 360,000 compounds screened, about 16,000 (4.4%) were called active. Not shown: some 9% with an inconclusive outcome. Calls come from the whole dose curve; as a rule, active = well fitted inhibition curve with a large enough effect; inconclusive = small, poorly fitted or top-dose-only effect; inactive = no such curve, though single readings can be large or run the other way. What follows is part of a selection rich in actives, with near analogues and random picks from the rest.

biological target: Bromodomain adjacent to zinc finger domain protein 2B (Homo sapiens) (UniProt Q9UIF8); assay: qHTS Assay for Inhibitors of BAZ2B; details: AlphaScreen BAZ2B-H3K14Ac peptide displacement; series mostly up to 114 µM; activity change, negative = inhibition: at the top concentration; note: nearly all actives have a fitted effect of over 60% in size
Summary of the method: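 Complex of BAZ2B and biotin-H3K14Ac (50 nM apiece) forms over 30 min at RT, then faces library compounds up to 110 uM for another 30 min; AlphaScreen beads added, 20 min dark incubation, luminescence read.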
% is set by controls: 0 for no effect and ±100 for the full control effect; potency is the fitted concentration of half-maximal effect.

Chain of Bromodomain adjacent to zinc finger domain protein 2B (Homo sapiens) (Q9UIF8 whole entry, looked up, the tested form may be a part): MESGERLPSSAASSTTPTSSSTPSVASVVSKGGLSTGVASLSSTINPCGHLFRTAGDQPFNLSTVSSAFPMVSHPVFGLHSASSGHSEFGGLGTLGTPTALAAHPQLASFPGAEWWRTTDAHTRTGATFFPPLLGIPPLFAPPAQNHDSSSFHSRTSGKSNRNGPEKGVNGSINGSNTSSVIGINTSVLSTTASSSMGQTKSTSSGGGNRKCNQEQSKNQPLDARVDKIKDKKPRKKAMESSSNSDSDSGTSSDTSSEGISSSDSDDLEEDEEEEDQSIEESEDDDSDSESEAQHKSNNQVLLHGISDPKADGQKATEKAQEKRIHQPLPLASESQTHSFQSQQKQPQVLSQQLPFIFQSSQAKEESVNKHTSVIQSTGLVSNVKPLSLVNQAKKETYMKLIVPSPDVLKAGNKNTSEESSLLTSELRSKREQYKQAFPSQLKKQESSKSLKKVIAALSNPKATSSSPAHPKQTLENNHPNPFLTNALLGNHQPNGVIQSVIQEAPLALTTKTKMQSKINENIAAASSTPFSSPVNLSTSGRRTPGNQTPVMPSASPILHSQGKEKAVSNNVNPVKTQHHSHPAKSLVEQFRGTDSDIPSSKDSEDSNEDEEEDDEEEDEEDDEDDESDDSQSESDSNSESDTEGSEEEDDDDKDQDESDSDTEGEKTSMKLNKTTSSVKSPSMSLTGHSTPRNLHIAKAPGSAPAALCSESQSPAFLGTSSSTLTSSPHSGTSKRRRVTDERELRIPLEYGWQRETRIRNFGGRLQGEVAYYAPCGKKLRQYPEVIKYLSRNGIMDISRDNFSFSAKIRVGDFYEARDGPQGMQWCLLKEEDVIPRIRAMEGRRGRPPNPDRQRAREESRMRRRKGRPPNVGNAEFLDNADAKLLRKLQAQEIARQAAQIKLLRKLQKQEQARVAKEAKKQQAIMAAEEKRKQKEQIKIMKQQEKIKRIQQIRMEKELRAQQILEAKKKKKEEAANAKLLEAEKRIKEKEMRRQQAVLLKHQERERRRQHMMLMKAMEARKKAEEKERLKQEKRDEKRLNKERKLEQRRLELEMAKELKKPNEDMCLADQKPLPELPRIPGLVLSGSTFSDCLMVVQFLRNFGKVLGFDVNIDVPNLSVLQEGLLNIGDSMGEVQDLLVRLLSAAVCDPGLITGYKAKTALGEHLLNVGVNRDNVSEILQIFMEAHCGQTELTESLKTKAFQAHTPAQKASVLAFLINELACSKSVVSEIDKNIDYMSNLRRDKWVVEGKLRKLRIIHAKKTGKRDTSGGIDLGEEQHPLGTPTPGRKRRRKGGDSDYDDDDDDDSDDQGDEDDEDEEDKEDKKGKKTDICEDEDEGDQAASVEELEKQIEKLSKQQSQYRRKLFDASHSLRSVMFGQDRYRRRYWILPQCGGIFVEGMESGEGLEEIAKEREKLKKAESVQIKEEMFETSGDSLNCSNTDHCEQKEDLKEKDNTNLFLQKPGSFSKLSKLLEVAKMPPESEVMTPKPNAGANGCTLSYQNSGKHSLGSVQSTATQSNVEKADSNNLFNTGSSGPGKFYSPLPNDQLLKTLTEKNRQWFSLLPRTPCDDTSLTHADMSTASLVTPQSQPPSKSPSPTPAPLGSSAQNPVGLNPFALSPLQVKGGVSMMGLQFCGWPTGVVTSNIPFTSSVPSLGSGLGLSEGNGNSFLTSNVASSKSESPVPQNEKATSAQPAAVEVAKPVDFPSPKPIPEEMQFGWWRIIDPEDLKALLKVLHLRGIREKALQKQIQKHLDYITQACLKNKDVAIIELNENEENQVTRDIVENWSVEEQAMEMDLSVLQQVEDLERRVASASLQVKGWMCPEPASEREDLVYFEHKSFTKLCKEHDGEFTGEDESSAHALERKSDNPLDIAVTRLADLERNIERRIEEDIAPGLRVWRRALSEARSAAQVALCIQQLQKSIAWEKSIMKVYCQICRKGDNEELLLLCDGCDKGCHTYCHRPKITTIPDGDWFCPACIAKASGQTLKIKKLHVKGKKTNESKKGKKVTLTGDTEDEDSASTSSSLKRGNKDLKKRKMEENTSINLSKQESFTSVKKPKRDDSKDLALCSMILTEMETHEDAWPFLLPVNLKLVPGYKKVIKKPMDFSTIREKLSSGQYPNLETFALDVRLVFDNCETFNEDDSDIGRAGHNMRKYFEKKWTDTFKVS

**Q.** Which “activity change, negative = inhibition” value does the source give for `Cc1ccc(Cl)cc1NC(=O)COC(=O)CC(C)(C)C` here?
**A.** -1.46% (inactive)

**Q.** Which “activity change, negative = inhibition” value does the source give for `N#Cc1c(-c2ccccc2)c(-c2ccccc2)n[nH]c1=O` here?
**A.** -11.4% (inactive)

**Q.** How did the “activity change, negative = inhibition” value turn out when `CCCCN1C(=O)C(C)=C(C)C1OCCc1ccc(OC)c(OC)c1` (stereo unspecified) was run?
**A.** 13.3% (inactive)

**Q.** For `O=C(O)c1cccc(N=NN2CCCCCC2)c1`, which “activity change, negative = inhibition” value is on record?
**A.** -8.07% (inactive)

**Q.** `COc1cccc(C(=O)NC2(C(F)(F)F)C(=O)Nc3c2c(=O)[nH]c(=O)n3-c2ccc(C)cc2)c1` (stereo unspecified) was tested. Which “activity change, negative = inhibition” value did it give?
**A.** 1.43% (inactive)

**Q.** `Cc1ccc(NC(=S)NCCc2ccc(Cl)cc2)c(C)c1` was tested. Which Potency did it give?
**A.** 79.4 µM (active)

**Q.** Which “activity change, negative = inhibition” value does the source give for `COc1cc(/C=C2\C(=N)N3N=C(CC(=O)N4CCOCC4)SC3=NC2=O)cc(OC)c1OC` here?
**A.** -26.7% (inactive)

**Q.** How did the “activity change, negative = inhibition” value turn out when `CC(C)(C)OC(=O)N/N=C/c1cn(-c2ccccc2)nc1-c1cccnc1` was run?
**A.** 3.33% (inactive)

**Q.** For `CSc1ccc(CCNC(=O)c2ccc3c(c2)nc2n3CCOC2)cc1`, which “activity change, negative = inhibition” value is on record?
**A.** 4.23% (inactive)

**Q.** How did the “activity change, negative = inhibition” value turn out when `COC(=O)c1cn(C(=O)c2ccc(Cl)cc2)c2ccccc12` was run?
**A.** 44.8% (inactive)

**Q.** How did the “activity change, negative = inhibition” value turn out when `Fc1ccc(-c2nc(Nc3cccc(Cl)c3)nc3c2COc2ccccc2-3)cc1` was run?
**A.** -17.8% (inactive)

**Q.** For `COC(=O)Cc1ccc(NC(=S)NCc2ccco2)cc1`, which “activity change, negative = inhibition” value is on record?
**A.** -33% (inactive)

**Q.** With `Cc1cccc(C2C3=C(CCCC3=O)N=C3c4ccccc4C(=O)C32)c1` (stereo unspecified) as the molecule, how does the “activity change, negative = inhibition” value read?
**A.** -38.9% (inactive)

**Q.** Which “activity change, negative = inhibition” value does the source give for `CCCCC(=O)OC1=CN(Cc2ccccc2)S(=O)(=O)c2ccccc21` here?
**A.** 10.3% (inactive)

**Q.** How did the Potency turn out when `Cc1cs/c(=N\N=C\c2ccc(O)cc2)n1Cc1ccco1` was run?
**A.** 44.7 µM (active)

**Q.** `CC(O)CNCCOc1cccc(Oc2ccccc2)c1` (stereo unspecified) was tested. Which Potency did it give?
**A.** 50.1 µM (active)

**Q.** `CCn1c(SCC(=O)NC2CC2)nnc1-c1ccncc1` was tested. Which “activity change, negative = inhibition” value did it give?
**A.** -5.24% (inactive)

**Q.** Which “activity change, negative = inhibition” value does the source give for `Cc1cc(C)cc(NC(=O)CCS(=O)(=O)c2cc3c4c(c2)CCN4C(=O)CC3)c1` here?
**A.** 5.77% (inactive)

**Q.** Which Potency does the source give for `COc1ccc(CNC(=O)CCc2c(C)nn(-c3ccc(N4CCCC4)nn3)c2C)cc1` here?
**A.** 79.4 µM (active)

**Q.** `COC(=O)N/N=C/c1ccc(/C=N/NC(=O)OC)cc1` was tested. Which “activity change, negative = inhibition” value did it give?
**A.** 8.67% (inactive)

**Q.** Which “activity change, negative = inhibition” value does the source give for `Cc1ccc(NC(=O)CSc2nnc3[nH]c(=O)cc(C)n23)cc1Cl` here?
**A.** 1.62% (inactive)

**Q.** For `O=C(c1cc2c(s1)CCC2)N1CCN(c2ccccc2)CC1`, which Potency is on record?
**A.** 56.2 µM (active)

**Q.** How did the “activity change, negative = inhibition” value turn out when `CC(=O)c1ccc(NC(c2ccc(F)cc2)c2nnc(-c3ccccc3)o2)cc1` (stereo unspecified) was run?
**A.** -12.5% (inactive)

**Q.** With `COc1ccc(C)cc1N(CC(=O)N1CCC(C)CC1)S(=O)(=O)c1ccc(C)cc1` as the molecule, how does the “activity change, negative = inhibition” value read?
**A.** -0.594% (inactive)

**Q.** For `CC(=O)c1ccc(NC(=O)CSc2nnc(NC(=O)Nc3ccccc3)s2)cc1`, which “activity change, negative = inhibition” value is on record?
**A.** 7.08% (inactive)

**Q.** `COC(=O)c1c(NC(=O)c2c(Cl)cnn2C)sc(C)c1C` was tested. Which “activity change, negative = inhibition” value did it give?
**A.** -4.28% (inactive)

**Q.** Which Potency does the source give for `COc1cc(C2C(C(=O)c3ccc(C)o3)=C(O)C(=O)N2Cc2cccnc2)ccc1O` (stereo unspecified) here?
**A.** 56.2 µM (active)

**Q.** How did the “activity change, negative = inhibition” value turn out when `O=C(OCN1C(=O)c2ccccc2C1=O)/C(=C\c1ccco1)NC(=O)c1ccccc1` was run?
**A.** -5.64% (inactive)

**Q.** Which “activity change, negative = inhibition” value does the source give for `CC(C)(C)c1ccc(OCC(=O)N2CCC(c3nc4ccccc4s3)CC2)cc1` here?
**A.** -19.1% (inactive)

**Q.** With `CCC(=O)Nc1cccc(-c2nc3cc(C)ccc3o2)c1` as the molecule, how does the “activity change, negative = inhibition” value read?
**A.** 5.01% (inactive)

**Q.** `COc1ccccc1N1CCN(C(=O)c2c(-c3c(Cl)cccc3Cl)noc2C)CC1` was tested. Which “activity change, negative = inhibition” value did it give?
**A.** 2.05% (inactive)

**Q.** How did the “activity change, negative = inhibition” value turn out when `CCOc1ccc(CCNC(=O)c2ccc3c(c2)sc2nc(-c4ccc(F)cc4)cn23)cc1OCC` was run?
**A.** 3.83% (inactive)

**Q.** `CC(=O)NCC(=O)N1CCCC(C(=O)c2ccc3c4c(cccc24)CC3)C1` (stereo unspecified) was tested. Which “activity change, negative = inhibition” value did it give?
**A.** -9.91% (inactive)

**Q.** For `COc1ccc(OC)c(CCNC(=O)c2nn(C)c3c2CS(=O)(=O)c2ccccc2-3)c1`, which “activity change, negative = inhibition” value is on record?
**A.** -27.6% (inactive)

**Q.** With `CCCCN=C1C([N+](=O)[O-])=CC=C2C1=NC1(CCCCC1)N2O` as the molecule, how does the Potency read?
**A.** 2.24 µM (active)

**Q.** `COc1ccc(N=C(C)c2sc3ccccc3c2O)cc1` was tested. Which “activity change, negative = inhibition” value did it give?
**A.** -14.3% (inactive)

**Q.** For `CCc1ccc(NC(=O)CN2C(=O)C(c3ccccc3)=NC23CCCCCC3)cc1`, which “activity change, negative = inhibition” value is on record?
**A.** -1.33% (inactive)

**Q.** How did the “activity change, negative = inhibition” value turn out when `CCOc1ccccc1CNC(=O)C1CCCN(S(=O)(=O)c2ccc3c(ccn3C)c2)C1` (stereo unspecified) was run?
**A.** -3.49% (inactive)

**Q.** With `Cc1ccccc1NC(=O)CN1C(=O)C(C)(C)c2ccccc21` as the molecule, how does the “activity change, negative = inhibition” value read?
**A.** 5.06% (inactive)

**Q.** For `Cc1ccc(CCCOC(=O)C[N+]2(C)CCCCC2)cc1`, which “activity change, negative = inhibition” value is on record?
**A.** -29% (inactive)

**Q.** Which “activity change, negative = inhibition” value does the source give for `O=C(NCCCc1ccccc1)c1ccc2c(c1)sc1nc(-c3ccc(F)cc3)cn12` here?
**A.** -22.3% (inactive)

**Q.** For `Cc1nnc(C)n1-c1ccc(C(=O)Nc2cccc(Br)c2)cc1`, which “activity change, negative = inhibition” value is on record?
**A.** 1.73% (inactive)

**Q.** For `COc1ccc(OCCCC(=O)Oc2ccc(OC)cc2)cc1`, which “activity change, negative = inhibition” value is on record?
**A.** -6.9% (inactive)

**Q.** `O=C(CCN1CCN(c2ccccc2)CC1)NNC(=S)Nc1ccccc1` was tested. Which “activity change, negative = inhibition” value did it give?
**A.** -17.5% (inactive)

**Q.** How did the “activity change, negative = inhibition” value turn out when `CCC(CC)C(=O)N1CCN(c2cccc(C)c2C)CC1` was run?
**A.** -21.9% (inactive)

**Q.** Which “activity change, negative = inhibition” value does the source give for `CCOC(=O)c1c(C)[nH]c(C)c1S(=O)(=O)N1CCC(C(=O)Nc2ccc(C)c(Cl)c2)CC1` here?
**A.** 2.17% (inactive)

**Q.** For `Cn1c(=O)c(=O)n(C)c2cc(NC(=O)c3ccccc3Br)ccc21`, which “activity change, negative = inhibition” value is on record?
**A.** 0.887% (inactive)

**Q.** With `O=C1c2ccccc2NC(c2ccc(-c3cccc(Cl)c3)o2)N1O` (stereo unspecified) as the molecule, how does the “activity change, negative = inhibition” value read?
**A.** -7.95% (inactive)

**Q.** With `CSc1ccc(C2c3c(oc4ccccc4c3=O)C(=O)N2CCCN2CCOCC2)cc1` (stereo unspecified) as the molecule, how does the “activity change, negative = inhibition” value read?
**A.** -3.97% (inactive)

**Q.** With `COc1cccc(C(=O)Nc2ccc(N3CCCC3)cc2)c1` as the molecule, how does the Potency read?
**A.** 31.6 µM (active)

**Q.** Which “activity change, negative = inhibition” value does the source give for `CCOC(=O)c1cc2c(=O)n3ccccc3nc2n(CC2CCCO2)c1=NC(=O)c1ccccc1Br` (stereo unspecified) here?
**A.** 5.77% (inactive)

**Q.** With `CCOc1cccc2c1N[C@@H](c1ccc(C(=O)O)cc1)[C@H]1CC=C[C@@H]21` as the molecule, how does the Potency read?
**A.** 15.8 µM (active)

**Q.** With `COc1ccc(-c2cn3nc(N4CCCC(C(=O)NCCCOC(C)C)C4)sc3n2)cc1` (stereo unspecified) as the molecule, how does the “activity change, negative = inhibition” value read?
**A.** -28% (inactive)

**Q.** With `COc1ccccc1N1CCN(Cc2ccc(OC)c3ccccc23)CC1` as the molecule, how does the Potency read?
**A.** 28.2 µM (active)

**Q.** Which “activity change, negative = inhibition” value does the source give for `COc1cccc(CNCCSc2nnnn2C)c1OCc1ccccc1Cl` here?
**A.** -22% (inactive)

**Q.** For `COc1cc(CN(C(=O)c2ccccc2Br)c2ccccn2)cc(OC)c1OC`, which “activity change, negative = inhibition” value is on record?
**A.** -18.4% (inactive)

**Q.** For `COc1ccc(NC(=O)NC(C)c2c(-n3cccc3)sc(C)c2C)cc1OC` (stereo unspecified), which Potency is on record?
**A.** 35.5 µM (active)

**Q.** With `Cc1onc(C(=O)NN)c1-c1csc(COc2ccccc2)n1` as the molecule, how does the “activity change, negative = inhibition” value read?
**A.** 1.98% (inactive)

**Q.** With `Cc1sc2nc(CSCC(=O)Nc3c(Cl)cccc3Cl)[nH]c(=O)c2c1C` as the molecule, how does the “activity change, negative = inhibition” value read?
**A.** 9.3% (inactive)

**Q.** For `O=C(COc1ccc(Cl)cc1)Nc1ccc2c(c1)OCO2`, which “activity change, negative = inhibition” value is on record?
**A.** 3.44% (inactive)

**Q.** `O=C(NCc1cccc(CNC(=O)Nc2cccc(O)c2)c1)Nc1cccc(O)c1` was tested. Which “activity change, negative = inhibition” value did it give?
**A.** -18.9% (inactive)

**Q.** For `COc1ccc(/C=C(\C#N)C(=O)OCC(=O)N(C)C2CCS(=O)(=O)C2)cc1` (stereo unspecified), which “activity change, negative = inhibition” value is on record?
**A.** 12.8% (inactive)

**Q.** For `Cc1cccc(N2CCN(C(=O)Cn3ncc4c5ccccc5n(C)c4c3=O)CC2C)c1` (stereo unspecified), which “activity change, negative = inhibition” value is on record?
**A.** 1.15% (inactive)

**Q.** How did the “activity change, negative = inhibition” value turn out when `O=C(CCn1c(=O)c2ccccc2n(Cc2ccc(Cl)cc2)c1=O)NCc1ccc2c(c1)OCO2` was run?
**A.** 2.09% (inactive)

**Q.** Which Potency does the source give for `O=C(Nc1cc2c3c(c1)C1CCCC1CN3CC1CCCC21)c1ccc([N+](=O)[O-])cc1` (stereo unspecified) here?
**A.** 11.2 µM (active)

**Q.** With `O=C(NC1CCN(Cc2ccccc2)CC1)c1ccc(Cn2c(=O)c3ccccc3n(Cc3cccc(F)c3)c2=O)cc1` as the molecule, how does the “activity change, negative = inhibition” value read?
**A.** -3.86% (inactive)
